Several values for one entry are separate records, joined by “and”; a condition that tells them apart may be missing. Equal entries are not always repeated. Records with an inconclusive call do not appear. Some compounds were tested as several samples or in several runs, with calls that do not always agree. Activity calls are given as the source filed them. Unless noted, the call rests on the fitted dose curve; in most records, active means well fitted curve in either direction with a large enough effect (not every such curve was filed as active); inconclusive means small, poorly fitted or top-dose-only effect, or another doubt; inactive means flat fitted curve, though single readings scatter.
How the values were obtained:
[1] = Stat Signaling Pathway (AID 446); details: ME-180 SIE beta-lactamase reporter, IL-6 stimulated, 5 h;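 further: ME-180 cervical cancer cells given 40 pM IL-6 alongside compound; SIE-controlled beta-lactamase reporter measured as 460/530 nm FRET emission ratio; on the % scale 0 is the no-effect control and ±100 the full control effect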
Procedure, shortened: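 Reporter line: ME-180 cervical carcinoma, SIE-beta-lactamase. Treatment: compound with 40 pM IL-6, 5 hrs, 37 C, in low-serum OPTI-MEM with 10 mM HEPES pH 7.3. Detection: 460/530 nm fluorescence.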

[2] = target: Glucocorticoid receptor (Homo sapiens) (UniProt P04150); test: GR-EFC Redistribution (AID 451; calls by dose curve; further: potency means the concentration at half of the fitted maximal effect); details: CHO-K1 GR-EFC translocation, beta-gal luminescence, 2 h
Procedure, shortened: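 CHO-K1 cells expressing nuclear EA and GR-ED fragments of b-gal; compounds titrated up to 46 uM final, 2 h at 37 C. GR nuclear translocation read as complemented b-gal luminescence after 1 h RT detection.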

[3] = target: Mitogen-activated protein kinase 10 (Mus musculus) (UniProt Q61831); test: JNK3 AlphaScreen Assay (AID 530);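 further: kinase came from lysate of stimulated human HepG2 cells; signal reports phosphorylation of biotinylated GST-cJun 1-79 at Ser73 with 10 µM ATP; on the % scale 0 is the no-effect control and ±100 the full control effect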
Procedure, shortened: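 qHTS format: compounds tested as titrations against IL-1beta/TNF-alpha-activated HepG2 lysate JNK3 with biotin-GST-cJun substrate and 10 uM ATP at room temperature. Loss of anti-phospho-cJun AlphaScreen signal indicates inhibition.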

[4] = target: 3',5'-cyclic-AMP phosphodiesterase 4B (Homo sapiens) (UniProt Q07343); test: qHTS Assay for Inhibitors of PDE-IV (AID 607; active means well fitted activation curve with a large enough effect in the main read-out, with a control signal flat, not every such curve was filed as active; further: % of control where 0% means no effect)
Procedure, shortened: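 Cell-based read-out of cAMP via a modified cyclic nucleotide-gated channel and membrane potential dye (535/590 nm) in HEK293 cells expressing PDE4 endogenously. Compounds tested up to 22.9 uM final; 100 uM RO 20-1724 reference.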

[5] = qHTS Assay for Lipid Storage Modulators (AID 1519; calls by dose curve); details: Drosophila S3 cells, BODIPY lipid droplet/cell ratio, laser cytometry, cells loaded with oleic acid
Procedure, shortened: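 Cells seeded at 5,000 per well were treated with compounds over a concentration series and loaded with oleic acid (400 uM, as added). Lipid droplet fluorescence (488 nm excitation, 500-530 nm channel) was read by laser-scanning cytometry and normalized to 20 uM Triacsin C.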

[6] = AP1 Signaling Pathway (AID 357); details: ME-180 (cervical carcinoma) AP-1-bla reporter, EGF-induced, beta-lactamase ratio, 5 h;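 further: ME-180 reporter cells stimulated with EGF at its EC50 level; on the % scale 0 is the no-effect control and ±100 the full control effect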
Procedure, shortened: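 A ratiometric CCF4 readout (405 nm excitation; 460 and 530 nm emission) quantified AP-1-driven beta-lactamase in ME-180 cells after 5 h with compound and EC50 EGF; AC50 values were derived for activators and inhibitors.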

[7] = target: Cytochrome P450 1A2 (Homo sapiens) (UniProt P05177); test: p450-cyp1a2 (AID 410; calls by dose curve; further: potency means the concentration at half of the fitted maximal effect;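 on activity change, negative = inhibition: -100% = full effect of reference inhibitor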)
Procedure, shortened: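 Inhibition was calculated relative to 57 uM furafylline (full inhibition). The reaction used human CYP1A2 at 20nM with Luciferin-ME at its Km, 100uM, driven by an NADPH-regenerating system for 60 min at room temperature.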

[8] = NFAT Signaling Pathway (AID 444); details: Jurkat NFAT-bla M1, carbachol, beta-lactamase ratio, 5 h;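 further: carbachol stimulus at about its EC50 of 1 µM final; on the % scale 0 is the no-effect control and ±100 the full control effect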
Procedure, shortened: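 Jurkat cells with NFAT-driven β-lactamase reporter and co-expressed M1 receptor, stimulated with carbachol (final 1 uM, ~EC50), compound titration, 5 h at 37 °C. CCF4 loaded 1 h at RT; 460/530 nm ratio gave %activity and AC50.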

[9] = target: Glucocorticoid receptor (Homo sapiens) (UniProt P04150); test: GR-GFP Redistribution (AID 450;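 active means compounds whose dose series gives a full or clear partial fitted curve of increased nuclear translocation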; further: potency means the concentration at half of the fitted maximal effect); details: U2OS GR-GFP nuclear translocation, laser cytometry, 2 h
[10] = target: alpha-glucosidase (Oryza sativa, rice) (UniProt Q653V4); test: Counterscreen for Glucocerebrosidase Inhibitors: qHTS Assay for Rice alpha-Glucosidase at pH 5.0 (AID 997; active means well fitted curve in the direction sought with a large enough effect; an effect the other way counts as inactive or inconclusive;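 further: 0% = full activity with enzyme and -100% = basal without enzyme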)
Procedure, shortened: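 Rice alpha-glucosidase (4 nM final) with 400 uM 4-methylumbelliferyl-alpha-D-glucopyranoside in citrate buffer pH 5.0, 20 min at room temperature, stopped at pH 10; fluorescence 365/440 nm, compounds 0.7 nM–77 uM, AC50 from Hill fits.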

[11] = target: ATP-dependent 6-phosphofructokinase (Trypanosoma brucei brucei) (UniProt O15648); test: qHTS Assay to Find Inhibitors of T. brucei phosphofructokinase: hit validation (AID 492961; active means well fitted curve in the direction sought with a large enough effect; an effect the other way counts as inactive or inconclusive; further: on the % scale 0 is the no-effect control and ±100 the full control effect)
Procedure, shortened: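 Luminescence from ADP-Glo reports ADP generated as T. brucei PFK (1.25 nM) phosphorylates 0.5 mM fructose-6-phosphate using 0.1 mM ATP. Reactions ran 45 min at room temperature, pH 8.0.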

[12] = target: Luciferin 4-monooxygenase (Photinus pyralis) (UniProt P08659); test: Biochemical firefly luciferase enzyme assay for NPC (AID 624030; active means well fitted curve in the direction sought with a large enough effect; an effect the other way counts as inactive or inconclusive;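 further: purified P. pyralis luciferase at 10 nM with luciferin and ATP substrate; 0% = DMSO and -100% = full luciferase inhibition by PTC124 control; nearly all actives have a fitted effect of over 70% in size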)
Procedure, shortened: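 Purified P. pyralis luciferase at 10 nM in 50 mM Tris Acetate (final), luminescence read within 5 minutes of enzyme addition to compounds. Activity normalised to PTC124 versus DMSO; concentration-response curves classed by r2, magnitude and activity.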

[13] = qHTS profiling for inhibitors of Plasmodium falciparum proliferation (AID 504749; active means well fitted curve in the direction sought with a large enough effect; an effect the other way counts as inactive or inconclusive;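 further: 0% = DMSO vehicle and full inhibition = artemisinin control; nearly all actives have a fitted effect of over 60% in size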); details: P. falciparum in erythrocytes, SYBR Green DNA, 72 h, at 28.7 µM (top of the series)
Procedure, shortened: (§1)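 Readout was DNA-dye fluorescence from lysed cultures, ex 485/em 535 nm. Parasitized red cells had grown 72 h with compound; data scaled between 0.29 uM artemisinin and DMSO wells and corrected using vehicle-only plates.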

AS120 = test: as above; details: P. falciparum in erythrocytes, SYBR Green DNA, 72 h; series mostly up to 28.7 µM
Procedure, shortened: as §1

CP238 = test: as above; details: P. falciparum in erythrocytes, SYBR Green DNA, 72 h; series mostly up to 12.8 µM
Procedure, shortened: as §1

CP250 = test: as above; details: P. falciparum in erythrocytes, SYBR Green DNA, 72 h; series mostly up to 12.8 µM
Procedure, shortened: as §1

CP265 = test: as above; details: P. falciparum in erythrocytes, SYBR Green DNA, 72 h; series mostly up to 12.8 µM
Procedure, shortened: as §1

FAB9 = test: as above; details: P. falciparum in erythrocytes, SYBR Green DNA, 72 h; series mostly up to 12.8 µM
Procedure, shortened: as §1

[14] = target: Ubiquitin carboxyl-terminal hydrolase 1 (Homo sapiens) (UniProt O94782); test: Inhibitors of USP1/UAF1: Pilot qHTS (AID 504865; active means well fitted curve in the direction sought with a large enough effect; an effect the other way counts as inactive or inconclusive;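 further: rhodamine fluorescence freed from ubiquitin-rhodamine substrate followed over time; top concentration of the series differs between compounds; on the % scale 0 is the no-effect control and ±100 the full control effect; nearly all actives have a fitted effect of over 35% in size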)
Procedure, shortened: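 USP1/UAF1 complex at 1 nM preincubated 15 min at room temperature with compound, then Ub-Rho substrate added at 150 nM final. Fluorescence (480/540 nm) read kinetically in 50 mM HEPES pH 7.8, 0.5 mM EDTA, 1 mM TCEP, 0.1 mg/ml BSA, 0.01% Tween-20.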

[15] = measured here: cell count channel max response
[16] = measured here: lipid channel max response

Sequence of Cytochrome P450 1A2 (Homo sapiens) (P05177 whole entry, looked up): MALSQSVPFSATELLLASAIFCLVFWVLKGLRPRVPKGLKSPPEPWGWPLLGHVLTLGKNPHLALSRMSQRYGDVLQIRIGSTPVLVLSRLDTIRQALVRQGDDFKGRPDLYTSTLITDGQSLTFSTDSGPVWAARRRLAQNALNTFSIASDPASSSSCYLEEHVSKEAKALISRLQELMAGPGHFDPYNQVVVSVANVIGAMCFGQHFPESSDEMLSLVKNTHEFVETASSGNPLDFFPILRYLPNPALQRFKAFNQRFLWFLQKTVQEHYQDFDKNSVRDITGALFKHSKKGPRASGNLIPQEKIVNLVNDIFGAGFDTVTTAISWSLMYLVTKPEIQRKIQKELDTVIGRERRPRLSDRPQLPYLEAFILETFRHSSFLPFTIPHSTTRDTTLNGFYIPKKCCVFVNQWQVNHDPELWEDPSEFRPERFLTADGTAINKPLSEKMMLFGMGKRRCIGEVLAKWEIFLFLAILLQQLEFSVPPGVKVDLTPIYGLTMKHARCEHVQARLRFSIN
Sequence of 3',5'-cyclic-AMP phosphodiesterase 4B (Homo sapiens) (Q07343 whole entry, looked up): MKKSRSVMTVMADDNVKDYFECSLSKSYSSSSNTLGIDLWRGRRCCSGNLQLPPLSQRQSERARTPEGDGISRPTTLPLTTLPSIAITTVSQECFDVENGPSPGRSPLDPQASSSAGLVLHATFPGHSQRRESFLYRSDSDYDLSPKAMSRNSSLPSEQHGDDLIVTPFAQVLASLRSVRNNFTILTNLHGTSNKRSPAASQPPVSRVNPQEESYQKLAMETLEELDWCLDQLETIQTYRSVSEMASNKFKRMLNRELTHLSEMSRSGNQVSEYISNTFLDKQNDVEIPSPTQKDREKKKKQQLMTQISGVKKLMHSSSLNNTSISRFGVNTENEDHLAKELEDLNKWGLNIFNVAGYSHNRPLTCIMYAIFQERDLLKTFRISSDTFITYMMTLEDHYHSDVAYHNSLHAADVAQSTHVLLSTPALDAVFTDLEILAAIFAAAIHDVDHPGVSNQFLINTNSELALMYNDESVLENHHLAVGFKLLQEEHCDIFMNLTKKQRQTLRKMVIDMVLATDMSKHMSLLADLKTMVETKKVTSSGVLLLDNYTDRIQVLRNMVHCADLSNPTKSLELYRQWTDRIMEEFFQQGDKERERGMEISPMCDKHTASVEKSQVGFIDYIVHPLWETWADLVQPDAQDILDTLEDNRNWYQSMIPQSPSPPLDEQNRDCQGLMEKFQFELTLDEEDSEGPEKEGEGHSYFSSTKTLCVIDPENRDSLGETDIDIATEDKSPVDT
Sequence of Glucocorticoid receptor (Homo sapiens) (P04150 whole entry, looked up, the tested form may be a part): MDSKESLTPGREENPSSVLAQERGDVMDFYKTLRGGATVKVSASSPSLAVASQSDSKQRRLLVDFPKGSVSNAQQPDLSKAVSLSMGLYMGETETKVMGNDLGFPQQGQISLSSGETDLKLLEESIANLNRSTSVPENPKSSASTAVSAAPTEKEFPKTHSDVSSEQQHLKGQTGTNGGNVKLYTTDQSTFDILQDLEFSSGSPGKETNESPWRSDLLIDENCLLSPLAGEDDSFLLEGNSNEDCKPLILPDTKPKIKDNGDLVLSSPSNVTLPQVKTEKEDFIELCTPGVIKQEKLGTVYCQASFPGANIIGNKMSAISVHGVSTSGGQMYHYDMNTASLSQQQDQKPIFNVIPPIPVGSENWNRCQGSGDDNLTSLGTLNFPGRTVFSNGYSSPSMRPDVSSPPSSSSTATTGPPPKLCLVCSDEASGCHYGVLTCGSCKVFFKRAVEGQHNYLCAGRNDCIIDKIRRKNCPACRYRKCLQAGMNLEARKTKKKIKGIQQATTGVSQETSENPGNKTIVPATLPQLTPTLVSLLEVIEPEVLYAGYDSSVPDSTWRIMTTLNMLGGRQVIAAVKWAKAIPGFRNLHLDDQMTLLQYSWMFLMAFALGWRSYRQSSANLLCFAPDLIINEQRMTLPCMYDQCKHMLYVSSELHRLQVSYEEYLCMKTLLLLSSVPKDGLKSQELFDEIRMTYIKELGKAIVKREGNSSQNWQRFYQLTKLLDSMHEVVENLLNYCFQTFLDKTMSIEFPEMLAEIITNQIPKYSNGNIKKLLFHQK
Sequence of Ubiquitin carboxyl-terminal hydrolase 1 (Homo sapiens) (O94782 whole entry, looked up): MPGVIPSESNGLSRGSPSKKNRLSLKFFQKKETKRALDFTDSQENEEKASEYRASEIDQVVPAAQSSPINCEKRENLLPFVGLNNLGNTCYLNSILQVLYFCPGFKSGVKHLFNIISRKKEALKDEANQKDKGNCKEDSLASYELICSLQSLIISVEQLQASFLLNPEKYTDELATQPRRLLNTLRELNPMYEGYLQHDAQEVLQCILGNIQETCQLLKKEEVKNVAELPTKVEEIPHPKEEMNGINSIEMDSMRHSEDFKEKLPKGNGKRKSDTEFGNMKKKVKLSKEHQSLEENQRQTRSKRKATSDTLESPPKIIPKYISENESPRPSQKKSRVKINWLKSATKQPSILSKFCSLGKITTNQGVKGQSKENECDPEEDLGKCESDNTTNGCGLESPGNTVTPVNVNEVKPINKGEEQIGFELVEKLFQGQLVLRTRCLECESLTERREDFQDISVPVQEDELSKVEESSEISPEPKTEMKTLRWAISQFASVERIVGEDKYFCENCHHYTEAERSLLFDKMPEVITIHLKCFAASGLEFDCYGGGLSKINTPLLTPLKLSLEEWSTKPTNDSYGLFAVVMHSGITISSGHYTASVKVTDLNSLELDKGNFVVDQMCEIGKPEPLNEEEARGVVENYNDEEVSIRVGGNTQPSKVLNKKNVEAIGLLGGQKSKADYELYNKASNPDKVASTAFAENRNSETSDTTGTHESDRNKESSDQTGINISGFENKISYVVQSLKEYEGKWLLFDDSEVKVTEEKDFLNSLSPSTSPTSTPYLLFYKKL
Sequence of Luciferin 4-monooxygenase (Photinus pyralis) (P08659 whole entry, looked up): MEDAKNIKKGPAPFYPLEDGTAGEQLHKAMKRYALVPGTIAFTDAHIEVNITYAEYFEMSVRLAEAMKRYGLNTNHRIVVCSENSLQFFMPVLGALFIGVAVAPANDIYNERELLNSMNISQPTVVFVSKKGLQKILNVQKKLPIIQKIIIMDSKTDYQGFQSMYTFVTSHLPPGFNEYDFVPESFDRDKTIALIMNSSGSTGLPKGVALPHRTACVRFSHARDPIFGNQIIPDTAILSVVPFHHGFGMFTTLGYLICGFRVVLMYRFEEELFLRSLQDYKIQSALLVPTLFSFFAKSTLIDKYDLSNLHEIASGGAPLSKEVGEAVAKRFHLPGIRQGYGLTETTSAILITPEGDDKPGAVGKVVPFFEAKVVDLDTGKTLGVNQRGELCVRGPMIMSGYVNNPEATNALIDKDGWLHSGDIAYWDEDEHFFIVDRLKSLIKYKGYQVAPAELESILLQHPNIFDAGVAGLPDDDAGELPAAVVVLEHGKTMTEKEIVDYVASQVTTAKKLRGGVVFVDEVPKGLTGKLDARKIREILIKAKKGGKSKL
Sequence of ATP-dependent 6-phosphofructokinase (Trypanosoma brucei brucei) (O15648 whole entry, looked up): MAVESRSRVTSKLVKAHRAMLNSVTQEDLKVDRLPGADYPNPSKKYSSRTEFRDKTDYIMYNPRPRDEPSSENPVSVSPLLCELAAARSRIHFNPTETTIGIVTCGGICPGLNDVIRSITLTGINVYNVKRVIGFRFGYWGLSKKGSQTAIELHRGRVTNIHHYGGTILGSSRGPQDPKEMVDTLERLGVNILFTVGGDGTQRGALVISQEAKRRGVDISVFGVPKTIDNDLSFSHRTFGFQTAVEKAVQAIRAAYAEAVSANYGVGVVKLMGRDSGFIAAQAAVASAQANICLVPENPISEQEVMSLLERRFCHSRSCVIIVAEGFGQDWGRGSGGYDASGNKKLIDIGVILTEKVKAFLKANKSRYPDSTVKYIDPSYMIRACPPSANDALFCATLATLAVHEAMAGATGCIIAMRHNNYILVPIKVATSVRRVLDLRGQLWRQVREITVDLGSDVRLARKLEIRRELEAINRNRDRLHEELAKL

With O=C(c1cc(C(F)(F)F)cc(C(F)(F)F)c1)N1CCC2(CCCN(c3ccncc3)C2)CC1 the activity, negative = inhibition ([1]; at 7.69 µM (top of the series) unless noted) was 16.9% (inactive), the Potency [2] was > 46 µM (inactive) and the Potency [3] was “inactive”. For the same compound, the Potency [4] was “inactive”, the activity change, negative = inhibition ([5]; at 57.5 µM (top of the series)) was 5.04% (inactive) and the max response [5, 15] was 8.86%. It also gave a max response [5, 16] of 16%.

For CC(=O)OCC1=C(C(=O)O)N2C(=O)[C@@H](NC(=O)Cc3cccs3)[C@@H]2SC1, the activity change, negative = inhibition ([6]; at 17.2 µM (top of the series)) was 7.41% (inactive), the activity change, negative = inhibition ([6]; at 38 µM (top of the series)) was -2.48% (inactive) and the Potency [7] was “inactive”. For the same compound, the activity change, negative = inhibition ([8]; at 17.2 µM (top of the series)) was -11.2% (inactive), the activity change, negative = inhibition ([8]; at 38 µM (top of the series)) was 3.89% (inactive) and the activity, negative = inhibition ([1]; at 17.2 µM (top of the series)) was -1.09% (inactive). The activity, negative = inhibition ([1]; at 38 µM (top of the series)) was -3.08% (inactive), the Potency [9] was > 46 µM (inactive) and > 20.6 µM (inactive) and the Potency [2] was > 46 µM (inactive) and > 20.6 µM (inactive). The Potency [3] was “inactive”, the Potency [4] was “inactive” and the outcome [10] was “inactive”. The activity change, negative = inhibition ([5]; at 25.7 µM (top of the series)) was -1.63% (inactive), the max response [5, 15] was -17.3% and the max response [5, 16] was -18.6%.

In the case of COc1ccc(-c2nc3cnc(N4CCNCC4)nc3n(C3CC3)c2=O)cc1, the Potency [7] is reported as 6.31 µM (active), the Potency [9] is reported as > 9.22 µM (inactive) and the Potency [2] is reported as > 46 µM (inactive). For the same compound, the Potency [3] was “inactive”, the Potency [4] was “inactive” and the activity change, negative = inhibition ([5]; at 57.5 µM (top of the series)) was 0.741% (inactive). It also gave a max response [5, 15] of 4.22% and a max response [5, 16] of 6.87%.

With CC(C)(C)NC[C@H](O)c1cc(O)cc(O)c1 the activity change, negative = inhibition ([6]; at 17.2 µM (top of the series)) was -14.7% (inactive), the activity change, negative = inhibition ([6]; at 38 µM (top of the series)) was -8.4% (inactive) and the Potency [7] was “inactive”. For the same compound, the activity change, negative = inhibition ([8]; at 17.2 µM (top of the series)) was -10.3% (inactive), the activity change, negative = inhibition ([8]; at 38 µM (top of the series)) was 0.832% (inactive) and the activity, negative = inhibition ([1]; at 17.2 µM (top of the series)) was -0.828% (inactive). For the same compound, the activity, negative = inhibition ([1]; at 38 µM (top of the series)) was 3.91% (inactive), the Potency [3] was “inactive” and the outcome [10] was “inactive”. For the same compound, the activity change, negative = inhibition ([5]; at 25.7 µM (top of the series)) was -2.66% (inactive), the max response [5, 15] was 8% and the max response [5, 16] was 4.68%. For the same compound, the outcome [11] was “inactive”, the outcome [12] was “inactive” and the activity, negative = inhibition ([13]; parasite line A) was -9.2% (inactive). The activity, negative = inhibition ([13]; parasite line B) was -17.1% (inactive), the Potency (AS120) was “inactive” and the Potency (CP238) was “inactive”. The Potency (CP250) was “inactive”, the Potency (CP265) was “inactive” and the Potency (FAB9) was “inactive”.

With c1ccc([C@@H]2CN3CCSC3=N2)cc1 the activity change, negative = inhibition ([6]; at 17.2 µM (top of the series)) was 0.374% (inactive), the activity change, negative = inhibition ([6]; at 38 µM (top of the series)) was 8.49% (inactive) and 7.24% (inactive) and the Potency [7] was 31.6 µM (active) and inactive and 10 µM (active). For the same compound, the activity change, negative = inhibition ([8]; at 17.2 µM (top of the series)) was -19.6% (inactive), the activity change, negative = inhibition ([8]; at 38 µM (top of the series)) was -1.25% (inactive) and -14% (inactive) and the activity, negative = inhibition ([1]; at 17.2 µM (top of the series)) was -3.45% (inactive). The activity, negative = inhibition ([1]; at 38 µM (top of the series)) was 11.8% (inactive), the Potency [9] was > 46 µM (inactive) and > 20.6 µM (inactive) and the Potency [2] was > 46 µM (inactive) and > 20.6 µM (inactive). The Potency [3] was “inactive”, the Potency [4] was “inactive” and the outcome [10] was “inactive”. For the same compound, the activity change, negative = inhibition ([5]; at 25.7 µM (top of the series)) was -1.37% (inactive), the max response [5, 15] was 3.69% and the max response [5, 16] was -1.44%. The Potency [14] was “inactive”.

In the case of CN1C(=O)CC[C@@H]1c1cccnc1, the activity change, negative = inhibition ([6]; at 17.2 µM (top of the series)) is reported as 10.4% (inactive), the activity change, negative = inhibition ([6]; at 38 µM (top of the series)) is reported as -5.74% (inactive) and the Potency [7] is reported as “inactive”. The activity change, negative = inhibition ([8]; at 17.2 µM (top of the series)) was 1.15% (inactive), the activity change, negative = inhibition ([8]; at 38 µM (top of the series)) was 1.74% (inactive) and the activity, negative = inhibition ([1]; at 17.2 µM (top of the series)) was -1.06% (inactive). The activity, negative = inhibition ([1]; at 38 µM (top of the series)) was 17.2% (inactive), the Potency [3] was “inactive” and the Potency [4] was “inactive”. The outcome [10] was “inactive”, the activity change, negative = inhibition ([5]; at 25.7 µM (top of the series)) was 0.0072% (inactive) and the max response [5, 15] was 5.39%. The max response [5, 16] was 2.29% and the Potency [14] was “inactive”.
